What all share (conditions): mRNA level, 48 h; actives raise or lower the signal
Read-out in experiment [1]: Fatty Acid-Binding Protein 1 (FABP1), FABP1 (gene 2168)
Description: LTEA_HepaRG_FABP1: Life Technologies and Expression Analysis (LTEA) Assay for Fatty Acid-Binding Protein 1 (FABP1) using HepaRG (AID 2283494). In short, it runs like this: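 FABP1 expression by TaqMan qRT-PCR, normalised to three housekeeping genes, in HepaRG cells after 48 h chemical treatment. Eight-point half-log series topping at 100 uM in 0.5% DMSO, duplicates; gain or loss fitted relative to vehicle.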

Read-out in experiment [2]: Cytochrome P450 4A22 (Homo sapiens) (UniProt Q5TCH4)
Description: LTEA_HepaRG_CYP4A22: Life Technologies and Expression Analysis (LTEA) Assay for Cytochrome P450 4A22 (CYP4A22) using HepaRG (AID 2283495). The procedure, abridged: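 qRT-PCR of CYP4A22 mRNA (Fluidigm TaqMan, normalized to three housekeeping genes) after 48 h chemical exposure of HepaRG cells; 8-point half-log series, top 100 uM, 0.5% DMSO vehicle. Bidirectional curve fitting vs DMSO baseline.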

Read-out in experiment [3]: Cytochrome P450 7A1 (Homo sapiens) (UniProt P22680)
Description: LTEA_HepaRG_CYP7A1: Life Technologies and Expression Analysis (LTEA) Assay for Cytochrome P450 7A1 (CYP7A1) using HepaRG (AID 2283496). In short, it runs like this:
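HepaRG, 48 h exposure, 8-pt half-log series from 100 uM, 0.5% DMSO vehicle, duplicates. Readout: TaqMan qRT-PCR mRNA vs three housekeeping genes; bidirectional curve fit against DMSO baseline.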

Read-out in experiment [4]: Glutathione S-Transferase (GSTA2), GSTA2 (gene 2939)
Nature of the experiment: LTEA_HepaRG_GSTA2: Life Technologies and Expression Analysis (LTEA) Assay for Glutathione S-Transferase (GSTA2) using HepaRG (AID 2283497). The procedure, abridged:
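GSTA2 transcript levels came from Fluidigm TaqMan qRT-PCR normalized to three housekeeping genes, fitted in both directions against DMSO. HepaRG cultures received chemicals for 48 h in serum-free induction medium (0.5% DMSO), 8 half-log concentrations up to 100 uM, duplicate.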

Read-out in experiment [5]: Glutamate-cysteine ligase catalytic (GCLC), GCLC (gene 2729)
Nature of the experiment: LTEA_HepaRG_GCLC: Life Technologies and Expression Analysis (LTEA) Assay for Glutamate-cysteine ligase catalytic (GCLC) using HepaRG (AID 2283498). In short, it runs like this:
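Expression by TaqMan qRT-PCR, normalized to three housekeeping genes (ACTB, GAPDH, POLR2A), with up- or down-regulation fitted against DMSO. HepaRG cells dosed in duplicate for 48 h with 8 half-log concentrations up to 100 uM, vehicle 0.5% DMSO.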

Read-out in experiment [6]: growth arrest and DNA damage 45 (GADD45G), GADD45G (gene 10912)
Nature of the experiment: LTEA_HepaRG_GADD45G: Life Technologies and Expression Analysis (LTEA) Assay for growth arrest and DNA damage 45 (GADD45G) using HepaRG (AID 2283499). In short, it runs like this:
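Differentiated human HepaRG cells in serum-free induction medium were exposed for 48 h to 8 half-log concentrations up to 100 uM in 0.5% DMSO, in duplicate. GADD45G mRNA was measured by TaqMan qRT-PCR, normalised to ACTB, GAPDH and POLR2A, and fitted bidirectionally against DMSO.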

Read-out in experiment [7]: Glutamate-cysteine ligase regulatory (GCLM), GCLM (gene 2730)
Description: LTEA_HepaRG_GCLM: Life Technologies and Expression Analysis (LTEA) Assay for Glutamate-cysteine ligase regulatory (GCLM) using HepaRG (AID 2283500). In short, it runs like this:
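GCLM expression quantified by qRT-PCR, normalized to three housekeeping genes, after 48 h chemical treatment of HepaRG cells in duplicate at 8 concentrations (top 100 uM, half-log steps, 0.5% DMSO). Changes fitted both directions against vehicle.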

Read-out in experiment [8]: Glutathione S-transferase M3 (GSTM3), GSTM3 (gene 2947)
Nature of the experiment: LTEA_HepaRG_GSTM3: Life Technologies and Expression Analysis (LTEA) Assay for Glutathione S-transferase M3 (GSTM3) using HepaRG (AID 2283501). The procedure, abridged:
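Differentiated HepaRG cells in serum-free induction medium were exposed in duplicate for 48 h to 8 half-log concentrations up to 100 uM in 0.5% DMSO. GSTM3 mRNA was measured by TaqMan qRT-PCR, normalized to ACTB/GAPDH/POLR2A, and fitted bidirectionally versus DMSO.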

Read-out in experiment [9]: Heat shock 70 kDa protein 1 (HSPA1A), gene 3303
Nature of the experiment: LTEA_HepaRG_HSPA1A: Life Technologies and Expression Analysis (LTEA) Assay for Heat shock 70 kDa protein 1 (HSPA1A) using HepaRG (AID 2283502). In short, it runs like this:
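HSPA1A expression measured by qRT-PCR with ACTB/GAPDH/POLR2A normalization; curves fitted in both directions relative to DMSO vehicle. Exposure: 48 h in HepaRG cells, duplicate 8-point half-log series from 100 uM, 0.5% DMSO, serum-free induction medium.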

Read-out in experiment [10]: Hypoxia-inducible factor 1-alpha (Homo sapiens) (UniProt Q16665)
Nature of the experiment: LTEA_HepaRG_HIF1A: Life Technologies and Expression Analysis (LTEA) Assay for Hypoxia-inducible factor 1 (HIF1A) Trancription factor using HepaRG (AID 2283503). The procedure, abridged:
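HIF1A transcript level read by qRT-PCR (ACTB, GAPDH, POLR2A normalization) after 48 h chemical exposure of HepaRG cultures. Eight half-log concentrations, top 100 uM, 0.5% DMSO vehicle, duplicates; bidirectional curve fit against DMSO baseline.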

Read-out in experiment [11]: 3-Hydroxy-3-Methylglutaryl-CoA Synthase 2 (HMGCS2), HMGCS2 (gene 3158)
Nature of the experiment: LTEA_HepaRG_HMGCS2: Life Technologies and Expression Analysis (LTEA) Assay for 3-Hydroxy-3-Methylglutaryl-CoA Synthase 2 (HMGCS2) using HepaRG (AID 2283504). In short, it runs like this:
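Differentiated human HepaRG cells were exposed in duplicate for 48 h in serum-free induction medium to eight concentrations (top 100 uM, half-log steps, 0.5% DMSO). HMGCS2 mRNA was quantified by TaqMan qRT-PCR, normalised to ACTB, GAPDH and POLR2A, then fitted bidirectionally against DMSO.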

Read-out in experiment [12]: HGF (gene 3082)
Nature of the experiment: LTEA_HepaRG_HGF: Life Technologies and Expression Analysis (LTEA) Assay for Hepatocyte Growth Facto (HGF) using HepaRG (AID 2283505). The procedure, abridged: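 Differentiated human HepaRG cells in serum-free induction medium were exposed in duplicate for 48 h to eight concentrations (top 100 uM, half-log steps, 0.5% DMSO). HGF mRNA was quantified by qRT-PCR, normalized to ACTB, GAPDH and POLR2A.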

Read-out in experiment [13]: Insulin Like Growth Factor 1 (IGF1), IGF1 (gene 3479)
Nature of the experiment: LTEA_HepaRG_IGF1: Life Technologies and Expression Analysis (LTEA) Assay for Insulin Like Growth Factor 1 (IGF1) using HepaRG (AID 2283506). In short, it runs like this: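 Expression measured by TaqMan qRT-PCR on a Fluidigm array, with three housekeeping genes for normalisation, after 48 h treatment of HepaRG cells. Top concentration 100 uM with half-log steps, 0.5% DMSO vehicle, bidirectional fit.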

Read-out in experiment [14]: Intercellular Adhesion Molecule 1 (ICAM1), ICAM1 (gene 3383)
Nature of the experiment: LTEA_HepaRG_ICAM1: Life Technologies and Expression Analysis (LTEA) Assay for Intercellular Adhesion Molecule 1 (ICAM1) using HepaRG (AID 2283507). The procedure, abridged: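 Differentiated HepaRG cells in serum-free induction medium were exposed in duplicate for 48 h to eight half-log concentrations up to 100 uM in 0.5% DMSO. Transcript levels were measured by qRT-PCR normalized to ACTB, GAPDH and POLR2A; bidirectional fits relative to DMSO.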

Read-out in experiment [15]: Insulin-like growth factor-binding protein 1 (IGFBP1), IGFBP1 (gene 3484)
Description: LTEA_HepaRG_IGFBP1: Life Technologies and Expression Analysis (LTEA) Assay for Insulin-like growth factor-binding protein 1 (IGFBP1) using HepaRG (AID 2283508). The procedure, abridged:
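Differentiated human HepaRG cells in serum-free induction medium were exposed in duplicate for 48 h to eight concentrations, top 100 uM with half-log dilutions, in 0.5% DMSO. Transcript levels came from qRT-PCR normalised to ACTB, GAPDH and POLR2A, fitted bidirectionally against DMSO.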

Read-out in experiment [16]: Interleukin 6 (IL6), IL6 (gene 3569)
Description: LTEA_HepaRG_IL6: Life Technologies and Expression Analysis (LTEA) Assay for Interleukin 6 (IL6) using HepaRG (AID 2283509). The procedure, abridged:
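Transcript levels, normalized to three housekeeping genes, were quantified by qRT-PCR after 48 h chemical treatment of HepaRG cells. Eight-point half-log series from 100 uM in 0.5% DMSO, duplicates. Fitted both directions against DMSO baseline.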

Read-out in experiment [17]: Interleukin 6 Receptor (IL6R), IL6R (gene 3570)
Nature of the experiment: LTEA_HepaRG_IL6R: Life Technologies and Expression Analysis (LTEA) Assay for Interleukin 6 Receptor (IL6R) using HepaRG (AID 2283510). The procedure, abridged:
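IL6R transcript level by qRT-PCR after 48 h chemical exposure (8-point, half-log, max 100 uM, 0.5% DMSO vehicle) of HepaRG cells in serum-free induction medium. Normalized to three housekeeping genes; curves fitted in both directions relative to DMSO.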

Read-out in experiment [18]: Potassium channel subfamily K member 1 (KCNK1), KCNK1 (gene 3775)
Nature of the experiment: LTEA_HepaRG_KCNK1: Life Technologies and Expression Analysis (LTEA) Assay for Potassium channel subfamily K member 1 (KCNK1) using HepaRG (AID 2283511). The procedure, abridged: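 KCNK1 transcript measured by TaqMan qRT-PCR against three housekeeping genes, after HepaRG cells were treated 48 h with eight half-log concentrations (top 100 uM, 0.5% DMSO). Curves fitted bidirectionally relative to vehicle.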

Read-out in experiment [19]: JUN Transcription Factor, JUN (gene 3725)
Nature of the experiment: LTEA_HepaRG_JUN: Life Technologies and Expression Analysis (LTEA) Assay for JUN Transcription Factor using HepaRG (AID 2283513). In short, it runs like this: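 mRNA measured by TaqMan qRT-PCR after 48 h chemical exposure of HepaRG cultures; normalization to three housekeeping genes. Duplicate eight-point half-log curves from 100 uM in 0.5% DMSO; gain or loss fitted against DMSO baseline.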

Structures are written as SMILES. Activity calls are given as the source filed them. Rule for the calls: active = hit-call score of the fitted dose curve at least 0.9, where 1 is the maximum; inactive = score below 0.9.

What is called AC50 is the midpoint of the concentration-response curve, whichever way the signal moves.

Sequence of Hypoxia-inducible factor 1-alpha (Homo sapiens) (Q16665 whole entry, looked up): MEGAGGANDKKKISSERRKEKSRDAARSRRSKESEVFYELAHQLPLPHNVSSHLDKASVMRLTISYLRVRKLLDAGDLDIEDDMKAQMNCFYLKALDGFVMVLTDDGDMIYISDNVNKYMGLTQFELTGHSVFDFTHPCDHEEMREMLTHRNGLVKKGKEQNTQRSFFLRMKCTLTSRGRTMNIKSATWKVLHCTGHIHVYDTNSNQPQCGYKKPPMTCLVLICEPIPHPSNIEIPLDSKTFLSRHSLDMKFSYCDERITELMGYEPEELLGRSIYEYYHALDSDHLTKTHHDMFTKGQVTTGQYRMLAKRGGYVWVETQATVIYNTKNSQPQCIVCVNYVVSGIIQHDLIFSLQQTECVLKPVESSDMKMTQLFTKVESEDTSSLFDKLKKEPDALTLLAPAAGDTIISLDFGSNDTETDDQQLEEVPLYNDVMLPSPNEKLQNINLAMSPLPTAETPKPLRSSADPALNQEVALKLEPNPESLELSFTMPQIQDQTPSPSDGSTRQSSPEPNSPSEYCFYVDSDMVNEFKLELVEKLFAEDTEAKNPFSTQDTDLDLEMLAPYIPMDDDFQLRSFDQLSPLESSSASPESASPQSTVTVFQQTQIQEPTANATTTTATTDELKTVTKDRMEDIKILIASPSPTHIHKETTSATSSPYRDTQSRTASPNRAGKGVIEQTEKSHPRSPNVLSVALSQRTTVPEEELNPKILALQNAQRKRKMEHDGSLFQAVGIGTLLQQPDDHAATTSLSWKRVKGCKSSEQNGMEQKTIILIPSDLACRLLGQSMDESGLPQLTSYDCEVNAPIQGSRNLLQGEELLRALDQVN

For `Nc1ccc(Cl)cc1`, the call in [1], in experiment [2], in experiment [3], in [4], in experiment [5] and in [6] was inactive. In addition, the call in [7], in [8], in experiment [9], in experiment [10], in [11] and in experiment [12] was inactive. The outcome in experiment [13], in experiment [14], in experiment [15], in experiment [16], in [17] and in experiment [18] was inactive. The result in experiment [19] was inactive.

Consider `CCCCCCCc1ccc(O)cc1`, for which the call in experiment [1], in [2], in [3], in [4], in experiment [5] and in experiment [6] was inactive. The molecule was classed as inactive in [7], in experiment [8], in experiment [9], in [10], in experiment [11] and in experiment [12]. Moreover, the outcome in [13], in [14], in experiment [15], in experiment [16], in experiment [17] and in experiment [18] was inactive. For the same molecule, the call in experiment [19] was inactive.

`c1ccc2c(c1)Nc1ccccc1S2`: the values for the AC50 in experiment [1], in experiment [3] and in [13] were 50 µM (active), 20.2 µM (active) and 50 µM (active), respectively. Further, the outcome in experiment [2], in experiment [4], in experiment [5], in experiment [6], in experiment [7] and in experiment [8] was inactive. Moreover, the molecule was classed as inactive in experiment [9], in experiment [10], in experiment [11], in experiment [12], in experiment [14] and in [15]. Besides, the outcome in experiment [16], in experiment [17], in experiment [18] and in experiment [19] was inactive.

For `c1cc2c3c(cccc3c1)CC2`, the outcome in experiment [1], in experiment [2], in experiment [3], in experiment [4], in [5] and in experiment [6] was inactive. Moreover, the outcome in experiment [7], in experiment [8], in experiment [9], in experiment [10], in experiment [11] and in experiment [12] was inactive. For the same molecule, the molecule was called inactive in [13], in [14], in experiment [15], in experiment [16], in [17] and in [18]. Moreover, the call in experiment [19] was inactive.

In the case of `CCCCN(CCCC)N=O`, the outcome in experiment [1], in [2], in experiment [3], in experiment [4], in [5] and in experiment [6] was inactive. In addition, the call in experiment [7], in experiment [8], in experiment [9], in experiment [10], in [11] and in [12] was inactive. The molecule was called inactive in experiment [13], in [14], in experiment [15], in experiment [16], in experiment [17] and in experiment [18]. Moreover, in experiment [19], the outcome was inactive.
